# Assay outcomes (PubChem)
# IL1B secr inh = inflammasome signaling inhibition, IL-1 beta readout. THP-1 LPS/ATP IL-1B secretion, AlphaLISA, 16 h; stronger effect = lower value. activity change, % at 57.5 µM. 360,000 tested, 4.7% active. AID 743279; in the data active = activity change below about -50%; inconclusive = mostly about -30% to -49%
#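 THP-1 cells pretreated 1 hr with compounds (up to 57.5 uM final), then stimulated with LPS (250 ng/mL final) plus ATP (1.25 mM final); secreted IL-1B measured by AlphaLISA after 16 hr, decreased signal indicating inhibition.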
# DT40 TDP1 CPT = DT40-hTDP1 cell growth loss with CPT; chicken DT40 Tdp1-/-;hTDP1 cells + 20 nM CPT, ATP luminescence, 48 h; Potency, µM (top dose mostly 46.2 µM), for inactives: at the top dose activity change, negative = growth inhibition, most hits filed as inhibitors; 420,000 tested, 12% active; note: potency is the fitted concentration of half-maximal effect; nearly all actives have a fitted effect of over 55% in size
#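 Cell growth measured by CellTiter-Glo luminescence after a minimum 48 h, 37 C compound exposure with 20 nM CPT in Tdp1-knockout DT40 cells stably expressing hTDP1, seeded 400/well; qHTS titration format.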
# TDP1 cell noCPT = qHTS for Inhibitors of human tyrosyl-DNA phosphodiesterase 1 (TDP1): qHTS in cells in absence of CPT; DT40 Tdp1-/- hTDP1 cells, no CPT, ATP luminescence, 48 h; 420,000 tested, 15% active; Potency, µM (doses to about 46.2 µM), for inactives: top-dose activity change, negative = growth inhibition, usual class: inhibitors; note: potency is the fitted concentration of half-maximal effect; nearly all actives have a fitted effect of over 55% in size
#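 Readout: luminescence from CellTiter-Glo after 30 min in the dark at RT. Cells: DT40 Tdp1-/- with stable hTDP1, 400/well. Exposure: compounds alone, ≥48 hr, 37 °C.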
# HT1080-NT tox = kills 2HG-producing HT-1080-NT fibrosarcoma cells; Potency, µM (top dose mostly 46.1 µM), for the others: top-dose activity, negative = less viability, usual class: cytotoxic; 360,000 tested, 1.6% active; HT-1080-NT fibrosarcoma viability, CellTiter-Glo ATP luminescence, 48 h;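 note: NT is the 2HG producing partner of a matched IDH1 knockdown line; potency is the fitted concentration of half-maximal effect; 0% = DMSO-treated cells and -100% = media-only wells without cells; nearly all actives have a fitted effect of over 55% in size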
#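 Viability of the 2HG-overproducing fibrosarcoma line after 48 hours of compound exposure at 37 degrees C was determined by luminescence with CellTiter-Glo, and concentration-effect curves were then fitted and categorized.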
# HT1080 IDH1KD tx = HT-1080 IDH1 knockdown cell toxicity (counter line); HT-1080 IDH1 knockdown viability, ATP luminescence, 48 h; Potency, µM (titrated, usually from 46.1 µM), for inactives: top-dose activity, negative = toxicity, actives largely listed as cytotoxic; 360,000 tested, 2% active;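 note: potency is the fitted concentration of half-maximal effect; 0% = DMSO wells and -100% = cell-free medium wells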
#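 IDH1KD HT-1080 cells, 750/well, RPMI + 5% FBS; compound pinned after 2 h settling; 48 h, 37 °C; CellTiter-Glo luminescence; % activity normalised to DMSO and no-cell wells; curves fitted, classed by r2 and efficacy.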
# Numbers without * were called inactive; ? = inconclusive; . = no result shown; [ ] = remark or other dose. In the library only some 19% were active in any assay of this set; here they are far more common. Unless noted, calls come from the whole dose curve; as a rule, active = well fitted curve in the direction sought with a large enough effect; inconclusive = small, poorly fitted or top-dose-only effect, or another doubt; inactive = no such curve, though single readings can be large; an effect the other way counts as inactive or inconclusive. Unless noted, % is set by controls: 0 for no effect and ±100 for the full control effect.
SMILES,IL1B secr inh,DT40 TDP1 CPT,TDP1 cell noCPT,HT1080-NT tox,HT1080 IDH1KD tx
Cc1ccc(C)c(-c2cc(C(=O)Nc3sc(C)c(C)c3C(N)=O)c3ccccc3n2)c1,?,21µM*,?,?,?
CCOCCOc1nc2c(c(=O)n(C)c(=O)n2C)n1Cc1ccc(C)cc1,10,?,8.2µM*,-5%,0%
Fc1ccc(CNCc2ccccc2Cl)cc1,-14,-20%,-1%,26%,3%
FC(F)(F)c1cccc(Cn2c3[n+](c4ccc(C(F)(F)F)cc42)CCCCC3)c1,-77*,?,23µM*,-22%,-21%
O=C1CN(C(=O)COC(=O)c2ccc(Br)o2)c2ccccc2N1,14,9%,3%,6%,9%
COc1cccc(CC(=O)Nc2c(C(=O)N3CCN(c4ccccc4F)CC3)oc3ccccc23)c1,.,5.8µM*,4.6µM*,.,.
Cc1ccc(Nc2ccc(C(=O)N3CCCC3)cn2)c(C)c1,15,?,26µM*,15%,9%
CCCCc1nc2cc(C(=O)N(C)C3CCOCC3)ccc2o1,9,-10%,-1%,11%,9%
COc1ccc(-c2oc3ccc(-c4cc(OC)c(OC)c(OC)c4)cc3c2-c2ccc(OC)nc2)cc1,-4,15µM*,12µM*,-9%,-22%
COc1cccc(-c2cnc3c(NC(C)=O)cc(-c4ccc(S(C)(=O)=O)cc4)cn23)c1,?,?,23µM*,?,?
CCCNC(=O)CSc1nnc(NC(=O)C2CC(=O)N(c3ccccc3OC)C2)s1 (centres undefined),24,-11%,3%,-1%,9%
COc1ccccc1Cn1c(=S)[nH]c2cc(C(=O)NCCCN3CCOCC3)ccc2c1=O,44,?,?,16µM*,?
Cc1ccc(C2c3c(oc4ccccc4c3=O)C(=O)N2c2nnc(C)s2)cc1 (centres undefined),.,13µM*,21µM*,.,.
Cc1cc(Cl)ccc1NC(=O)CSc1n[nH]c(N)n1,-2,?,-3%,6%,2%
CC1=CC(C)(C)N(C(=O)CSc2nncn2C)c2ccccc21,20,-6%,-20%,1%,-3%
Cc1c(C(=O)NCCO)[n+](=O)c2ccccc2n1[O-],.,6%,-18%,.,.
CCCCn1c(=N)n(CC(=O)c2ccc(Br)s2)c2ccccc21,-98*,5.2µM*,4.1µM*,?,?
COc1ccc(C2CC(c3ccccc3F)=NN2c2ccc(S(N)(=O)=O)cc2)cc1 (centres undefined),-16,?,-27%,-7%,-4%
C/C=C/c1cnc2c(c1)C(=O)N([C@@H](C)CO)C[C@H](C)[C@@H](CN(C)S(=O)(=O)c1ccc(C)cc1)O2,-11,23µM*,23µM*,-3%,3%
Cc1ccc(-n2nc(C(=O)N(C)Cc3ccccc3)c3c4ccccc4n(C)c3c2=O)cc1,.,23µM*,9.2µM*,.,.
Cc1cccc(NC(=O)CC2C(=O)NC3CCCCC3N2C(=O)c2ccccc2Cl)c1 (centres undefined),-7,-11%,-34%,-1%,3%
O=[N+]([O-])c1cccc(-c2ccc(CN3CCCCC3)o2)c1,-13,6%,-23%,-20%,-16%
CCCn1cc(S(=O)(=O)c2ccccc2)c(=O)c2cc(F)c(N3CCN(C)CC3)cc21,4,-5%,10%,0%,3%
Cc1cc(Br)ccc1OCC(=O)NNC(=O)c1cnccn1,6,?,21µM*,-30%,?
CCn1c(C)c(C2=CCN(S(=O)(=O)c3ccc(C)cc3)CC2)c2ccccc21,-6,?,18µM*,6%,15%
SMILES,IL1B secr inh,DT40 TDP1 CPT,TDP1 cell noCPT,HT1080-NT tox,HT1080 IDH1KD tx
Cc1nnc(SCc2cc(=O)[nH]c(Nc3nc(C)c4cc(C)c(C)cc4n3)n2)s1,-11,?,-1%,36%,15%
COc1cccc(N2CC(C(=O)Nc3c(C(N)=O)oc4ccccc34)CC2=O)c1 (centres undefined),-12,-7%,?,13%,16%
COc1cccc(C(=O)Nc2c[nH]c(=O)[nH]c2=O)c1,23,-5%,-10%,5%,-1%
Cc1cccc(C)c1NC(=O)C(c1ccncc1)n1c(=O)c(-c2ccccc2)nc2ccccc21 (centres undefined),-8,-12%,?,1%,-9%
CC(C)C(=O)N1CCN(c2ccccc2NC(=O)c2ccco2)CC1,16,-10%,?,11%,4%
O=C(Nc1ccc(C(=O)OCc2cc(=O)n3nc(C4CC4)sc3n2)cc1)c1cccc(F)c1,.,0%,?,.,.
O=C(c1csc2c1CCCC2)N1CCN(c2cccc(C(F)(F)F)c2)CC1,4,?,15µM*,-4%,-21%
COc1cc(C2c3cc4c(cc3OC(C)(N3CCCC3)C2C)OCO4)cc(OC)c1OC (centres undefined),20,1.2µM*,1.2µM*,?,?
Cc1c(C(=O)Nc2ccc(F)cc2F)nnn1-c1ccccc1Br,.,10µM*,13µM*,.,.
CCOC(=O)N1CCN(S(=O)(=O)c2cc(-c3nn4c(C)nnc4c4ccccc34)ccc2C)CC1,20,?,26µM*,7%,8%
COc1cccc(Nc2nc(C(C)N)cs2)n1 (centres undefined),-18,13µM*,?,?,-8%
Cc1cccc(-c2cc3nc4c(c(N5CCC6(CC5)OCCO6)n3n2)CCCC4)c1,6,-30%,-26%,4%,?
O=C(CSc1nc2c([nH]c3ccccc32)c(=O)n1-c1ccccc1F)Nc1cccc(Cl)c1,.,?,21µM*,.,.
CC1CN(CC(=O)NCc2ccc(Cl)cc2)CC(C)O1 (centres undefined),7,-13%,-10%,-1%,-3%
CCc1ccc2ncc3c(-c4ccc(F)cc4)nn(CC(=O)NC4CCCCC4)c3c2c1,.,13%,-2%,.,.
CCOCCCNC(=S)N1CCCN(c2nc3cc(C)cc(C)c3cc2C#N)CC1,0,18µM*,21µM*,?,-29%
CCN(CC(=O)Nc1ccccc1OC)Cc1csc(CC(=O)Nc2ccc(C)cc2)n1,-23,26µM*,16µM*,-17%,-8%
N#CC1=C(SCC(=O)c2cc3ccccc3oc2=O)NC(=O)C(C#N)C12CCCC2 (centres undefined),0,-16%,?,-6%,0%
CCCOC(=O)c1cccc(NC(=O)c2cccnc2)c1,-5,9.2µM*,5.8µM*,-1%,3%
COc1ccc(S(=O)(=O)N2CCOCC2)cc1NC(=O)CSc1n[nH]c(C(C)C)n1,0,4%,-16%,-6%,-1%
COc1cccc(C=NC=Nc2cccc(OC)c2)c1,.,0%,-22%,.,.
COc1ccc(NC(=O)CN2C(=O)CCn3nc(-c4cccn4C)cc32)cc1Cl,.,0%,-14%,.,.
COc1ccccc1C(=O)Nc1ccc2c(c1)CCCN2C(=O)c1cccs1,?,?,21µM*,?,?
